Data taken from PubChem BioAssay (NCATS).
Inconclusive results are not listed. A call without a number means that no potency is given here. Active and inactive are the calls of the source. Calls come from the whole dose curve; as a rule, active = well fitted curve in the direction sought with a large enough effect; inconclusive = small, poorly fitted or top-dose-only effect, or another doubt; inactive = no such curve, though single readings can be large; an effect the other way counts as inactive or inconclusive.

Assays:
[1] = target: N-terminal Xaa-Pro-Lys N-methyltransferase 1 (Homo sapiens) (UniProt Q9BV86); experiment: qHTS Assay for Inhibitors of N-terminal methyltransferase 1 (NTMT1): LOPAC validation of the NTMT1 SAHH-coupled ThioGlo3 Assay (AID 1347143); conditions: recombinant NTMT1, SAHH-coupled ThioGlo3 fluorescence; series mostly up to 114 µM;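 note: SAH from peptide methylation measured as thiol fluorescence via SAHH coupling and ThioGlo3; nearly all actives have a fitted effect of over 70% in size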
Summary of the method: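 Recombinant human NTMT1 (125nM) was pre-incubated 1 min at room temperature with compounds over a concentration range, then a mix of 100uM SAM, 10uM SAHH and 15uM ThioGlo3 (concentrations in added reagent) was added. ThioGlo3 fluorescence (ex 340/em 450nm) after 30 min was normalized to the initial reading.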

[2] = system: Zika virus NS2B-NS3 protease; experiment: Primary screen GU AMC qHTS for Zika virus inhibitors (AID 1347154); conditions: Zika NS2B-NS3 unlinked protease, AMC fluorogenic substrate; series mostly up to 54.1 µM; note: nearly all actives have a fitted effect of over 70% in size; note: potency is the fitted concentration of half-maximal effect
Summary of the method: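 Unlinked Zika NS2B hydrophilic domain–NS3 protease complex at 25 nM in 10 mM Tris-HCl pH 8.0, 0.01% Tween 20, with an AMC peptide substrate. Fluorescence change (340/450 nm) over 15 min at room temperature, normalized to controls, fitted to 4-parameter Hill.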

[3] = qHTS of pediatric cancer cell lines to identify multiple opportunities for drug repurposing: Confirmatory screen for A673 cells (AID 1347110); conditions: A673 Ewing sarcoma cell viability; series mostly up to 45.9 µM; note: nearly all actives have a fitted effect of over 65% in size; note: potency is the fitted concentration of half-maximal effect
Summary of the method: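 Forty-eight-hour viability assay. Follow-up compounds ran at 11-point dilutions; positive control bortezomib at 2.3 uM final, neutral control DMSO.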

[4] = qHTS of pediatric cancer cell lines to identify multiple opportunities for drug repurposing: Confirmatory screen for SK-N-MC cells (AID 1347111); conditions: SK-N-MC cell viability; series mostly up to 45.9 µM;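 note: potency is the fitted concentration of half-maximal effect; cells exposed to compound for 48 h before the readout; nearly all actives have a fitted effect of over 70% in size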
Summary of the method: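 SK-N-MC cells at 500-1,000 cells/well in growth media were pre-incubated 5 h, then exposed to compounds at 11-point dilutions for 48 h at 37 degrees C, 5% CO2. Viability was read as CellTiter-Glo luminescence.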

[5] = qHTS of pediatric cancer cell lines to identify multiple opportunities for drug repurposing: Confirmatory screen for BT-12 cells (AID 1347112); conditions: BT-12 rhabdoid tumor cells, viability; series mostly up to 45.9 µM; note: nearly all actives have a fitted effect of over 55% in size; note: potency is the fitted concentration of half-maximal effect
Summary of the method: (§1)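 Viability after 48 h compound treatment at 37C, 500-1,000 cells/well, read as ATP luminescence with CellTiter-Glo. Primary screens used 11-point (MIPE, 0.78 nM-46 µM) or 8-point (NPC, 0.59 nM-46 µM) final concentrations; follow-up screens used 11-point dilutions.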

[6] = qHTS of pediatric cancer cell lines to identify multiple opportunities for drug repurposing: Confirmatory screen for LAN-5 cells (AID 1347113); conditions: LAN-5 neuroblastoma cell viability; series mostly up to 45.9 µM; note: nearly all actives have a fitted effect of over 65% in size; note: potency is the fitted concentration of half-maximal effect
Summary of the method: as §1

[7] = qHTS of pediatric cancer cell lines to identify multiple opportunities for drug repurposing: Confirmatory screen for DAOY cells (AID 1347114); conditions: DAOY medulloblastoma cells viability, cytotoxicity qHTS; series mostly up to 45.9 µM; note: nearly all actives have a fitted effect of over 65% in size; note: potency is the fitted concentration of half-maximal effect
Summary of the method: (§2)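 Viability measured as metabolically active cells via CellTiter-Glo luminescence following 48 hours of compound exposure, 11-point dilutions in confirmatory testing. 500-1,000 cells/well plated 5 hours before dosing; controls were DMSO and 2.3 µM bortezomib.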

[8] = qHTS of pediatric cancer cell lines to identify multiple opportunities for drug repurposing: Confirmatory screen for NB-EBc1 cells (AID 1347115); conditions: NB-EBc1 neuroblastoma cells, viability (cytotoxicity); series mostly up to 45.9 µM; note: nearly all actives have a fitted effect of over 45% in size; note: potency is the fitted concentration of half-maximal effect
Summary of the method: as §1

[9] = qHTS of pediatric cancer cell lines to identify multiple opportunities for drug repurposing: Confirmatory screen for SJ-GBM2 cells (AID 1347116); conditions: SJ-GBM2 glioblastoma cells, viability; series mostly up to 45.9 µM; note: nearly all actives have a fitted effect of over 60% in size; note: potency is the fitted concentration of half-maximal effect
Summary of the method: as §2

[10] = qHTS of pediatric cancer cell lines to identify multiple opportunities for drug repurposing: Confirmatory screen for TC32 cells (AID 1347118); conditions: TC32 Ewing sarcoma cells viability qHTS; series mostly up to 45.9 µM; note: potency is the fitted concentration of half-maximal effect; nearly all actives have a fitted effect of over 65% in size
Summary of the method: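 qHTS, TC32, 48 h drug treatment, CellTiter-Glo luminescence as a proxy for metabolically active cells; primary top concentration 46 µM (MIPE 11-pt, NPC 8-pt); confirmatory 11-pt.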

[11] = qHTS of pediatric cancer cell lines to identify multiple opportunities for drug repurposing: Confirmatory screen for MG 63 (6-TG R) cells (AID 1347119); conditions: MG-63 (6-TG resistant) osteosarcoma viability; series mostly up to 45.9 µM; note: nearly all actives have a fitted effect of over 55% in size; note: potency is the fitted concentration of half-maximal effect
Summary of the method: as §1

[12] = qHTS of pediatric cancer cell lines to identify multiple opportunities for drug repurposing: Confirmatory screen for Rh41 cells (AID 1347123); conditions: Rh41 rhabdomyosarcoma cells, viability/cytotoxicity qHTS; series mostly up to 45.9 µM;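 note: 48 h compound exposure; nearly all actives have a fitted effect of over 60% in size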; note: potency is the fitted concentration of half-maximal effect
Summary of the method: as §1

[13] = qHTS of pediatric cancer cell lines to identify multiple opportunities for drug repurposing: Confirmatory screen for RD cells (AID 1347124); conditions: RD rhabdomyosarcoma cell viability; series mostly up to 45.9 µM; note: potency is the fitted concentration of half-maximal effect
Summary of the method: as §1

[14] = qHTS of pediatric cancer cell lines to identify multiple opportunities for drug repurposing: Confirmatory screen for Rh18 cells (AID 1347125); conditions: Rh18 rhabdomyosarcoma cells, viability; series mostly up to 45.9 µM; note: nearly all actives have a fitted effect of over 55% in size; note: potency is the fitted concentration of half-maximal effect
Summary of the method: as §1

[15] = qHTS of pediatric cancer cell lines to identify multiple opportunities for drug repurposing: Confirmatory screen for Rh30 cells (AID 1347126); conditions: Rh30 rhabdomyosarcoma cell viability; series mostly up to 45.9 µM; note: nearly all actives have a fitted effect of over 55% in size; note: potency is the fitted concentration of half-maximal effect
Summary of the method: as §1

[16] = qHTS of pediatric cancer cell lines to identify multiple opportunities for drug repurposing: Confirmatory screen for SK-N-SH cells (AID 1347129); conditions: SK-N-SH neuroblastoma cell viability; series mostly up to 46.1 µM; note: nearly all actives have a fitted effect of over 60% in size
Summary of the method: as §1

[17] = system: Zika virus NS2B-NS3 protease (unlinked); experiment: Optimization of GU AMC qHTS for Zika virus inhibitors: Unlinked NS2B-NS3 protease assay (AID 1347151); conditions: recombinant ZIKV NS2B-NS3 protease, fluorogenic AMC substrate; series mostly up to 52.5 µM; note: nearly all actives have a fitted effect of over 80% in size
Summary of the method: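 In this qHTS, compounds acted on 25 nM unlinked Zika NS2B–NS3 in pH 8.0 Tris/Tween buffer. Cleavage of an AMC peptide ran 15 min at room temperature, to about 20% conversion.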

Furin (Homo sapiens) = Furin (Homo sapiens) (UniProt P09958); experiment: Furin counterscreen qHTS for Zika virus inhibitors (AID 1347149); conditions: furin enzymatic counterscreen, fluorogenic substrate; series mostly up to 57.5 µM;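 note: purified recombinant full-length human furin enzyme at 5 nM; fluorescence gain from furin cutting a BOC-RVRR-AMC peptide substrate over 15 min; top concentration of the series differs between compounds; nearly all actives have a fitted effect of over 70% in size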
Summary of the method: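 Fluorogenic cleavage of BOC-RVRR-AMC (2 microM final, Km ~15 µM) was monitored (ex 340, em 450 nm) at 37C after 15 min RT preincubation of 5 nM furin with compounds in HEPES pH 7.0 buffer with CaCl2 and Triton X-100. Percent inhibition was fitted to a 4-parameter Hill curve.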

[18] = system: Zika virus NS2B-NS3 protease (linked construct); experiment: Confirmatory screen NINDS AMC qHTS for Zika virus inhibitors (AID 1347152); conditions: Purified linked NS2B-NS3, AMC substrate fluorescence; series mostly up to 56.6 µM
Summary of the method: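 Concentration-response confirmation used the NINDS linked protease (NS2B hydrophilic domain joined to NS3 protease domain), 1 nM, with a 15-min compound preincubation. Substrate, Nle-KRR-AMC at 10 microM, was read by UV fluorescence before and after 15 min.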

[19] = system: Zika virus NS2B-NS3 protease (unlinked complex); experiment: Confirmatory screen GU AMC qHTS for Zika virus inhibitors (AID 1347153); conditions: Recombinant NS2B-NS3 protease, AMC substrate fluorescence; series mostly up to 57.1 µM; note: nearly all actives have a fitted effect of over 70% in size
Summary of the method: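 Fluorescence change (ex 340/em 450 nm) over 15 min, ~20% substrate conversion, normalized to no-inhibitor and no-enzyme controls, then Hill-fitted. Unlinked protease at 25 nM; AMC peptide 10 µM.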

Sequence of N-terminal Xaa-Pro-Lys N-methyltransferase 1 (Homo sapiens) (Q9BV86 whole entry, looked up): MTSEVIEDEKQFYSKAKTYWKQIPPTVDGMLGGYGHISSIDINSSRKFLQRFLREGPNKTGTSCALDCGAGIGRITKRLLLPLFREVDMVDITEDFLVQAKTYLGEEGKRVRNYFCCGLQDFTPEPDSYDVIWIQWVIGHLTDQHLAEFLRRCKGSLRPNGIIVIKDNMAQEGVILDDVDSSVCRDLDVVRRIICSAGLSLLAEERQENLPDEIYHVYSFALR
Sequence of Furin (Homo sapiens) (P09958 whole entry, looked up): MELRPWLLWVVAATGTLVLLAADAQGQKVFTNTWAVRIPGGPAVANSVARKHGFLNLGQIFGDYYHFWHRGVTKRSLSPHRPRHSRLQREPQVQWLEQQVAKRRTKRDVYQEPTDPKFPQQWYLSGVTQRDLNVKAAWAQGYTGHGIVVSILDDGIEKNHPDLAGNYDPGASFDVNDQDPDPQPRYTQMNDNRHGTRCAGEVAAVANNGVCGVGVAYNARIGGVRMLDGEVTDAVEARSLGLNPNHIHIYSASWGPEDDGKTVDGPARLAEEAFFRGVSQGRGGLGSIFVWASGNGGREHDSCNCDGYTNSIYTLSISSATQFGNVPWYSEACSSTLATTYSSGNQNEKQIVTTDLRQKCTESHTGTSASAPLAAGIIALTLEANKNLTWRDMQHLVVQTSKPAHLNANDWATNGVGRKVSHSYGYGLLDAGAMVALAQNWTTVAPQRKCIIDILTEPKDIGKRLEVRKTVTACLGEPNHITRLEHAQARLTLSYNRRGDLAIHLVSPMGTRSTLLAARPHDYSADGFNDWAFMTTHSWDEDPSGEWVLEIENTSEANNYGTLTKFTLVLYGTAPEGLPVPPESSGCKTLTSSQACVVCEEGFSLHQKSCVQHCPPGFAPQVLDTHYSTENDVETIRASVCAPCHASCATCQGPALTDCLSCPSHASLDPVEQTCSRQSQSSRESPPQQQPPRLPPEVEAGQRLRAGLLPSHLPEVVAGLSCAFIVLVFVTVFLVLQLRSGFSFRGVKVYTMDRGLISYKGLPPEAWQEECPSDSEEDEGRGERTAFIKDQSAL

With `O=C(O)c1nn(Cc2ccc(Cl)cc2Cl)c2ccccc12` the outcome [1] was “inactive” and the Potency [2] was “inactive”.
For `C[C@]12Cc3nonc3C[C@@H]1CC[C@@H]1[C@@H]2CC[C@@]2(C)[C@H]1CC[C@]2(C)O`, the Potency [2] was “inactive”.
For `OC(c1ccccc1)(c1ccccc1)C1CCNCC1`, the Potency [2] was “inactive”.
In the case of `CCOC(C(=O)OCCN(C)C)(c1ccccc1)c1ccccc1`, the Potency [2] was “inactive”.
With `CNC(=O)Oc1cccc2ccccc12` the Potency [2] was “inactive”.
With `COP(=S)(OC)Oc1ccc(S(N)(=O)=O)cc1` the Potency [2] was “inactive”.
In the case of `CC(Cc1ccccc1)NCCCCl` (configuration not stated), the Potency [2] was “inactive”.
With `CC1=C2[C@H]3OC(=O)[C@@H](C)[C@@H]3CC[C@@]2(C)C=CC1=O` the Potency [2] was “inactive”.
For `CC[n+]1c(-c2ccccc2)c2cc(N)ccc2c2ccc(N)cc21`, the Potency [3] was 3.29 µM (active), the Potency [4] was 2.08 µM (active) and the Potency [5] was 1.47 µM (active). For the same compound, the Potency [6] was 928 nM (active), the Potency [7] was 13.1 µM (active) and the Potency [8] was 5.22 µM (active). For the same compound, the Potency [9] was 3.69 µM (active), the Potency [10] was 1.17 µM (active) and the Potency [11] was 5.85 µM (active). For the same compound, the Potency [12] was 1.65 µM (active), the Potency [13] was 14.7 µM (active) and the Potency [14] was 4.14 µM (active). For the same compound, the Potency [15] was 2.61 µM (active) and the Potency [16] was “inactive”.
With `O=C(CCCCl)c1ccc(F)cc1` the Potency [2] was “inactive”.
With `COC(=O)C1=CCCN(C)C1` the Potency [3] was “inactive”, the Potency [4] was 18.5 µM (active) and the Potency [5] was “inactive”. The Potency [7] was “inactive”, the Potency [8] was “inactive” and the Potency [9] was “inactive”. The Potency [10] was 10.4 µM (active), the Potency [11] was “inactive” and the Potency [12] was “inactive”. The Potency [13] was “inactive”, the Potency [14] was “inactive” and the Potency [15] was “inactive”. For the same compound, the Potency [16] was “inactive”, the outcome [1] was “inactive” and the outcome [17] was “inactive”. The Potency [2] was “inactive”.
With `Oc1ccc([C@H]2CNCc3c2ccc(O)c3O)cc1O` the outcome (Furin (Homo sapiens)) was “inactive”, the outcome [18] was “inactive” and the outcome [19] was “inactive”. The Potency [2] was 10.2 µM (active).
In the case of `COc1ccc(C(=O)N2CCCC2=O)cc1`, the Potency [3] was “inactive”, the Potency [7] was “inactive” and the Potency [10] was 14.7 µM (active). The Potency [11] was 29.3 µM (active), the Potency [12] was “inactive” and the Potency [16] was “inactive”. The outcome [1] was “inactive”, the outcome [17] was “inactive” and the Potency [2] was “inactive”.
With `CC1Sc2c(C(=O)O)c(=O)c3cc(F)c(N4CCNCC4)cc3n21` (configuration not stated) the Potency [4] was 14.7 µM (active), the Potency [5] was “inactive” and the Potency [6] was “inactive”. The Potency [8] was “inactive”, the Potency [10] was 18.5 µM (active) and the Potency [12] was “inactive”. For the same compound, the Potency [14] was “inactive”, the Potency [16] was “inactive” and the Potency [2] was “inactive”.
